Source: publication PMC11006913

Experiments:
Experiment in all cases: PBM; 200 nM protein, PBS
Settings in all cases: dsDNA, one strand shown
HOXB9 [1] = molecular target: HOXB9 (Homo sapiens, UniProt P17482 171-250, T197M)
HOXC9 [2] = molecular target: HOXC9 (Homo sapiens, UniProt P31274 178-260, K195R)
VENTX = molecular target: T1, VENTX (Homo sapiens, UniProt O95231 78-163)
T1 sequence: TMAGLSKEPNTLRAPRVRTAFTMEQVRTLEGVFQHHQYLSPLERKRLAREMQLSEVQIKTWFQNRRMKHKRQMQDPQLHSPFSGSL

HOXA7 [3] = molecular target: HOXA7 (Homo sapiens, UniProt P31268 116-202)
HOXC10 [4] = molecular target: HOXC10 (Homo sapiens, UniProt Q9NYD6 254-340)
PAX4 = molecular target: T2, PAX4 (Homo sapiens, UniProt O43316 9-242, R200K)
T2 sequence: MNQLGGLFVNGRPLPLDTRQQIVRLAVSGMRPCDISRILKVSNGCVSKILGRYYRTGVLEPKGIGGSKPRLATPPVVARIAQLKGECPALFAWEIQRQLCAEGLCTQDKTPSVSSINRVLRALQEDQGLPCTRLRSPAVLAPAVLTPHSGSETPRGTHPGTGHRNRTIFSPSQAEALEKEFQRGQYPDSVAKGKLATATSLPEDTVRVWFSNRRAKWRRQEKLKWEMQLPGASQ

HOXB6 [5] = molecular target: HOXB6 (Homo sapiens, UniProt P17509 132-218, K202E)
HOXB9 [6] = molecular target: HOXB9 (Homo sapiens, UniProt P17482 171-250)
HOXC9 [7] = molecular target: HOXC9 (Homo sapiens, UniProt P31274 178-260)
HOXC9 [8] = molecular target: HOXC9 (Homo sapiens, UniProt P31274 178-260, R193K)
HOXC10 [9] = molecular target: HOXC10 (Homo sapiens, UniProt Q9NYD6 254-340, K271E)
HOXD13 [10] = molecular target: HOXD13 (Homo sapiens, UniProt P35453 263-343, T313A)
HOXB9 [11] = molecular target: HOXB9 (Homo sapiens, UniProt P17482 171-250, R186Q)
HOXC9 [12] = molecular target: HOXC9 (Homo sapiens, UniProt P31274 178-260, R222W)
HOXA7 [13] = molecular target: HOXA7 (Homo sapiens, UniProt P31268 116-202, W177C)
HOXB6 [14] = molecular target: HOXB6 (Homo sapiens, UniProt P17509 132-218)
SHOX [15] = molecular target: SHOX (Homo sapiens, UniProt O15266 103-189)
SHOX [16] = molecular target: SHOX (Homo sapiens, UniProt O15266 103-189, R173C)
HOXD13 [17] = molecular target: HOXD13 (Homo sapiens, UniProt P35453 263-343, T313R)
HOXD13 [18] = molecular target: HOXD13 (Homo sapiens, UniProt P35453 263-343)
Chain of HOXD13 (Homo sapiens, UniProt P35453 263-343) (P35453 263-343): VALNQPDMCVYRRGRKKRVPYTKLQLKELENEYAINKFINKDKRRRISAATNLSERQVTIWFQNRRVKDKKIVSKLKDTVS

Chain of HOXA7 (Homo sapiens, UniProt P31268 116-202, W177C) (P31268 116-202 W177C): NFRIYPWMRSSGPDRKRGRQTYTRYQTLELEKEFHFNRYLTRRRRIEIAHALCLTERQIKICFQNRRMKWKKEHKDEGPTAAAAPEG
Chain of HOXC9 (Homo sapiens, UniProt P31274 178-260, R222W) (P31274 178-260 R222W): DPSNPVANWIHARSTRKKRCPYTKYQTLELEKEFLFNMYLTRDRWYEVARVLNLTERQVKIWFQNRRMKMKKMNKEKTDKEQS
Chain of HOXC10 (Homo sapiens, UniProt Q9NYD6 254-340, K271E) (Q9NYD6 254-340 K271E): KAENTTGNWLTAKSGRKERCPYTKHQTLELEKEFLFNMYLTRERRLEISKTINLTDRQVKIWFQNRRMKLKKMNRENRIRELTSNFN
Chain of HOXB9 (Homo sapiens, UniProt P17482 171-250, R186Q) (P17482 171-250 R186Q): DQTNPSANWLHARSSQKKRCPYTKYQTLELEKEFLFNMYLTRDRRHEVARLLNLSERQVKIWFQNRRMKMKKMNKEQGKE
Chain of SHOX (Homo sapiens, UniProt O15266 103-189, R173C) (O15266 103-189 R173C): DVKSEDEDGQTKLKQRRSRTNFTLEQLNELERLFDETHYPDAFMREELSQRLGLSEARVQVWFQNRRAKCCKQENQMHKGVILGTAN
Chain of HOXC9 (Homo sapiens, UniProt P31274 178-260, K195R) (P31274 178-260 K195R): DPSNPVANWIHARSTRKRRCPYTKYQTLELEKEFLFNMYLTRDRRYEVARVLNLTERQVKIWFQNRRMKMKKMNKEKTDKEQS
Chain of HOXC9 (Homo sapiens, UniProt P31274 178-260, R193K) (P31274 178-260 R193K): as the sequence (P31274 178-260 R222W) above, with R16K, W45R counted along it
Chain of HOXB6 (Homo sapiens, UniProt P17509 132-218, K202E) (P17509 132-218 K202E): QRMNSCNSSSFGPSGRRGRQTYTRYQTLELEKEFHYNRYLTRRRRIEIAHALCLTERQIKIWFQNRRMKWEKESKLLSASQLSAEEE
Chain of HOXC9 (Homo sapiens, UniProt P31274 178-260) (P31274 178-260): as the sequence (P31274 178-260 R222W) above, with W45R counted along it
Chain of HOXB9 (Homo sapiens, UniProt P17482 171-250, T197M) (P17482 171-250 T197M): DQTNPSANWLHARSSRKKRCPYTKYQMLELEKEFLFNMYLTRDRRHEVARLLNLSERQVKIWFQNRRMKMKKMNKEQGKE
Chain of HOXB6 (Homo sapiens, UniProt P17509 132-218) (P17509 132-218): as the sequence (P17509 132-218 K202E) above, with E71K counted along it
Chain of HOXA7 (Homo sapiens, UniProt P31268 116-202) (P31268 116-202): as the sequence (P31268 116-202 W177C) above, with C62W counted along it
Chain of HOXB9 (Homo sapiens, UniProt P17482 171-250) (P17482 171-250): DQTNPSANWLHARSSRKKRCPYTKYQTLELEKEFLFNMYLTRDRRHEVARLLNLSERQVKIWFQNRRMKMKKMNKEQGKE
Chain of SHOX (Homo sapiens, UniProt O15266 103-189) (O15266 103-189): as the sequence (O15266 103-189 R173C) above, with C71R counted along it
Chain of HOXD13 (Homo sapiens, UniProt P35453 263-343, T313A) (P35453 263-343 T313A): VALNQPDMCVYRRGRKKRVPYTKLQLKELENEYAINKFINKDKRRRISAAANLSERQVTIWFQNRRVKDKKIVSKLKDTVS
Chain of HOXC10 (Homo sapiens, UniProt Q9NYD6 254-340) (Q9NYD6 254-340): as the sequence (Q9NYD6 254-340 K271E) above, with E18K counted along it
Chain of HOXD13 (Homo sapiens, UniProt P35453 263-343, T313R) (P35453 263-343 T313R): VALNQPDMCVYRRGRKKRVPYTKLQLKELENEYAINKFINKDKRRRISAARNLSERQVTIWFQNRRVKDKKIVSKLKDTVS

For ATTAATGG, the binding signal (HOXB9 [1]) was 10.3 upbm affinity estimate (log intensity, higher = more binding, comparable within an allelic series), the binding signal (HOXC9 [2]) was 12.9 upbm affinity estimate (log intensity, higher = more binding, comparable within an allelic series) and the binding signal (VENTX) was 12.7 upbm affinity estimate (log intensity, higher = more binding, comparable within an allelic series). The binding signal (HOXA7 [3]) was 12 upbm affinity estimate (log intensity, higher = more binding, comparable within an allelic series), the binding signal (HOXC10 [4]) was 12.4 upbm affinity estimate (log intensity, higher = more binding, comparable within an allelic series) and the binding signal (PAX4) was 11.7 upbm affinity estimate (log intensity, higher = more binding, comparable within an allelic series). The binding signal (HOXB6 [5]) was 10.2 upbm affinity estimate (log intensity, higher = more binding, comparable within an allelic series), the binding signal (HOXB9 [6]) was 12.3 upbm affinity estimate (log intensity, higher = more binding, comparable within an allelic series) and the binding signal (HOXC9 [7]) was 12.9 upbm affinity estimate (log intensity, higher = more binding, comparable within an allelic series). For the same sequence, the binding signal (HOXC9 [8]) was 12.9 upbm affinity estimate (log intensity, higher = more binding, comparable within an allelic series), the binding signal (HOXC10 [9]) was 12.2 upbm affinity estimate (log intensity, higher = more binding, comparable within an allelic series) and the binding signal (HOXD13 [10]) was 11.6 upbm affinity estimate (log intensity, higher = more binding, comparable within an allelic series). The binding signal (HOXB9 [11]) was 12 upbm affinity estimate (log intensity, higher = more binding, comparable within an allelic series), the binding signal (HOXC9 [12]) was 11.2 upbm affinity estimate (log intensity, higher = more binding, comparable within an allelic series) and the binding signal (HOXA7 [13]) was 8.96 upbm affinity estimate (log intensity, higher = more binding, comparable within an allelic series). For the same sequence, the binding signal (HOXB6 [14]) was 12.4 upbm affinity estimate (log intensity, higher = more binding, comparable within an allelic series).

With CGGCGAGC the binding signal (SHOX [15]) was 7.05 upbm affinity estimate (log intensity, higher = more binding, comparable within an allelic series) and the binding signal (SHOX [16]) was 7.11 upbm affinity estimate (log intensity, higher = more binding, comparable within an allelic series).

With GACTGGCC the binding signal (SHOX [15]) was 7.34 upbm affinity estimate (log intensity, higher = more binding, comparable within an allelic series) and the binding signal (SHOX [16]) was 7.31 upbm affinity estimate (log intensity, higher = more binding, comparable within an allelic series).

TAAATTAA was tested, and the binding signal (SHOX [15]) was 11.8 upbm affinity estimate (log intensity, higher = more binding, comparable within an allelic series), the binding signal (HOXB9 [1]) was 9.99 upbm affinity estimate (log intensity, higher = more binding, comparable within an allelic series) and the binding signal (PAX4) was 11.8 upbm affinity estimate (log intensity, higher = more binding, comparable within an allelic series). For the same sequence, the binding signal (SHOX [16]) was 9.24 upbm affinity estimate (log intensity, higher = more binding, comparable within an allelic series).

For ACTCATTA, the binding signal (VENTX) was 12.4 upbm affinity estimate (log intensity, higher = more binding, comparable within an allelic series) and the binding signal (SHOX [16]) was 9.29 upbm affinity estimate (log intensity, higher = more binding, comparable within an allelic series).

In the case of ACCATTAA, the binding signal (HOXB9 [1]) is reported as 10.1 upbm affinity estimate (log intensity, higher = more binding, comparable within an allelic series), the binding signal (HOXC9 [2]) is reported as 12.7 upbm affinity estimate (log intensity, higher = more binding, comparable within an allelic series) and the binding signal (HOXA7 [3]) is reported as 11.7 upbm affinity estimate (log intensity, higher = more binding, comparable within an allelic series). The binding signal (HOXB6 [5]) was 10.1 upbm affinity estimate (log intensity, higher = more binding, comparable within an allelic series), the binding signal (HOXB9 [6]) was 11.8 upbm affinity estimate (log intensity, higher = more binding, comparable within an allelic series) and the binding signal (HOXC9 [7]) was 12.7 upbm affinity estimate (log intensity, higher = more binding, comparable within an allelic series). For the same sequence, the binding signal (HOXC9 [8]) was 12.6 upbm affinity estimate (log intensity, higher = more binding, comparable within an allelic series), the binding signal (HOXC10 [9]) was 11.9 upbm affinity estimate (log intensity, higher = more binding, comparable within an allelic series) and the binding signal (HOXB9 [11]) was 11.6 upbm affinity estimate (log intensity, higher = more binding, comparable within an allelic series). For the same sequence, the binding signal (HOXC9 [12]) was 10.9 upbm affinity estimate (log intensity, higher = more binding, comparable within an allelic series), the binding signal (HOXA7 [13]) was 8.92 upbm affinity estimate (log intensity, higher = more binding, comparable within an allelic series) and the binding signal (HOXB6 [14]) was 12 upbm affinity estimate (log intensity, higher = more binding, comparable within an allelic series).

With ACATTAAT the binding signal (HOXB9 [1]) was 10.1 upbm affinity estimate (log intensity, higher = more binding, comparable within an allelic series), the binding signal (HOXC9 [2]) was 12.7 upbm affinity estimate (log intensity, higher = more binding, comparable within an allelic series) and the binding signal (HOXA7 [3]) was 11.6 upbm affinity estimate (log intensity, higher = more binding, comparable within an allelic series). The binding signal (HOXC10 [4]) was 12.2 upbm affinity estimate (log intensity, higher = more binding, comparable within an allelic series), the binding signal (HOXB6 [5]) was 10.1 upbm affinity estimate (log intensity, higher = more binding, comparable within an allelic series) and the binding signal (HOXB9 [6]) was 11.9 upbm affinity estimate (log intensity, higher = more binding, comparable within an allelic series). For the same sequence, the binding signal (HOXC9 [7]) was 12.7 upbm affinity estimate (log intensity, higher = more binding, comparable within an allelic series), the binding signal (HOXC9 [8]) was 12.7 upbm affinity estimate (log intensity, higher = more binding, comparable within an allelic series) and the binding signal (HOXC10 [9]) was 12 upbm affinity estimate (log intensity, higher = more binding, comparable within an allelic series). The binding signal (HOXB9 [11]) was 11.7 upbm affinity estimate (log intensity, higher = more binding, comparable within an allelic series), the binding signal (HOXC9 [12]) was 11 upbm affinity estimate (log intensity, higher = more binding, comparable within an allelic series) and the binding signal (HOXA7 [13]) was 8.92 upbm affinity estimate (log intensity, higher = more binding, comparable within an allelic series). The binding signal (HOXB6 [14]) was 12 upbm affinity estimate (log intensity, higher = more binding, comparable within an allelic series).

With TCCATTAA the binding signal (HOXB9 [1]) was 9.97 upbm affinity estimate (log intensity, higher = more binding, comparable within an allelic series), the binding signal (HOXA7 [3]) was 11.2 upbm affinity estimate (log intensity, higher = more binding, comparable within an allelic series) and the binding signal (HOXB6 [5]) was 9.96 upbm affinity estimate (log intensity, higher = more binding, comparable within an allelic series). For the same sequence, the binding signal (HOXB9 [11]) was 11.5 upbm affinity estimate (log intensity, higher = more binding, comparable within an allelic series), the binding signal (HOXA7 [13]) was 8.72 upbm affinity estimate (log intensity, higher = more binding, comparable within an allelic series) and the binding signal (HOXB6 [14]) was 11.7 upbm affinity estimate (log intensity, higher = more binding, comparable within an allelic series).

CCTGACCC was tested, and the binding signal (HOXB9 [1]) was 8.77 upbm affinity estimate (log intensity, higher = more binding, comparable within an allelic series), the binding signal (HOXB9 [6]) was 8.65 upbm affinity estimate (log intensity, higher = more binding, comparable within an allelic series) and the binding signal (HOXB9 [11]) was 8.66 upbm affinity estimate (log intensity, higher = more binding, comparable within an allelic series).

For CCTACAGG, the binding signal (HOXB9 [1]) was 8.54 upbm affinity estimate (log intensity, higher = more binding, comparable within an allelic series), the binding signal (HOXB6 [5]) was 9 upbm affinity estimate (log intensity, higher = more binding, comparable within an allelic series) and the binding signal (HOXB9 [6]) was 8.25 upbm affinity estimate (log intensity, higher = more binding, comparable within an allelic series). For the same sequence, the binding signal (HOXB9 [11]) was 8.25 upbm affinity estimate (log intensity, higher = more binding, comparable within an allelic series) and the binding signal (HOXB6 [14]) was 8.98 upbm affinity estimate (log intensity, higher = more binding, comparable within an allelic series).

With CGCAGACC the binding signal (VENTX) was 7.99 upbm affinity estimate (log intensity, higher = more binding, comparable within an allelic series).

In the case of ATTATTAA, the binding signal (HOXB9 [1]) is reported as 10 upbm affinity estimate (log intensity, higher = more binding, comparable within an allelic series) and the binding signal (HOXB6 [5]) is reported as 10.1 upbm affinity estimate (log intensity, higher = more binding, comparable within an allelic series).

CTAATGAC was tested, and the binding signal (VENTX) was 12.5 upbm affinity estimate (log intensity, higher = more binding, comparable within an allelic series).

For CGGGCTAG, the binding signal (HOXC9 [2]) was 9.53 upbm affinity estimate (log intensity, higher = more binding, comparable within an allelic series), the binding signal (VENTX) was 7.75 upbm affinity estimate (log intensity, higher = more binding, comparable within an allelic series) and the binding signal (HOXC9 [7]) was 9.6 upbm affinity estimate (log intensity, higher = more binding, comparable within an allelic series). The binding signal (HOXD13 [17]) was 9.56 upbm affinity estimate (log intensity, higher = more binding, comparable within an allelic series), the binding signal (HOXC9 [8]) was 9.51 upbm affinity estimate (log intensity, higher = more binding, comparable within an allelic series) and the binding signal (HOXD13 [18]) was 9.47 upbm affinity estimate (log intensity, higher = more binding, comparable within an allelic series). The binding signal (HOXD13 [10]) was 9.73 upbm affinity estimate (log intensity, higher = more binding, comparable within an allelic series) and the binding signal (HOXC9 [12]) was 9.67 upbm affinity estimate (log intensity, higher = more binding, comparable within an allelic series).

In the case of CTTAATGA, the binding signal (HOXA7 [3]) is reported as 11.3 upbm affinity estimate (log intensity, higher = more binding, comparable within an allelic series), the binding signal (HOXB6 [5]) is reported as 9.94 upbm affinity estimate (log intensity, higher = more binding, comparable within an allelic series) and the binding signal (HOXA7 [13]) is reported as 8.84 upbm affinity estimate (log intensity, higher = more binding, comparable within an allelic series). For the same sequence, the binding signal (HOXB6 [14]) was 11.6 upbm affinity estimate (log intensity, higher = more binding, comparable within an allelic series).
